In the library only some 2.4% were active in any assay of this set; here they are far more common.
PERK inhibitor = human PERK inhibition, primary cell-based screen; Q9NZJ5; CHO PERK-DD fusion, SEAP luminescence translation reporter; actives 0.17% (n = 220,000); inhibition, % at 5.6 µM;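 active = inhibition above the mean inhibition of all tested compounds plus 3 SD, set separately per screening campaign, cut at about 2.9% in these data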;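 note: PERK kinase domain activated by AP20187 dimerizer at 100 nM; 0% = DMSO with dimerizer and 100% = rapamycin at 8.4 µM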
Target sequence (Q9NZJ5 whole entry, looked up, the tested form may be a part): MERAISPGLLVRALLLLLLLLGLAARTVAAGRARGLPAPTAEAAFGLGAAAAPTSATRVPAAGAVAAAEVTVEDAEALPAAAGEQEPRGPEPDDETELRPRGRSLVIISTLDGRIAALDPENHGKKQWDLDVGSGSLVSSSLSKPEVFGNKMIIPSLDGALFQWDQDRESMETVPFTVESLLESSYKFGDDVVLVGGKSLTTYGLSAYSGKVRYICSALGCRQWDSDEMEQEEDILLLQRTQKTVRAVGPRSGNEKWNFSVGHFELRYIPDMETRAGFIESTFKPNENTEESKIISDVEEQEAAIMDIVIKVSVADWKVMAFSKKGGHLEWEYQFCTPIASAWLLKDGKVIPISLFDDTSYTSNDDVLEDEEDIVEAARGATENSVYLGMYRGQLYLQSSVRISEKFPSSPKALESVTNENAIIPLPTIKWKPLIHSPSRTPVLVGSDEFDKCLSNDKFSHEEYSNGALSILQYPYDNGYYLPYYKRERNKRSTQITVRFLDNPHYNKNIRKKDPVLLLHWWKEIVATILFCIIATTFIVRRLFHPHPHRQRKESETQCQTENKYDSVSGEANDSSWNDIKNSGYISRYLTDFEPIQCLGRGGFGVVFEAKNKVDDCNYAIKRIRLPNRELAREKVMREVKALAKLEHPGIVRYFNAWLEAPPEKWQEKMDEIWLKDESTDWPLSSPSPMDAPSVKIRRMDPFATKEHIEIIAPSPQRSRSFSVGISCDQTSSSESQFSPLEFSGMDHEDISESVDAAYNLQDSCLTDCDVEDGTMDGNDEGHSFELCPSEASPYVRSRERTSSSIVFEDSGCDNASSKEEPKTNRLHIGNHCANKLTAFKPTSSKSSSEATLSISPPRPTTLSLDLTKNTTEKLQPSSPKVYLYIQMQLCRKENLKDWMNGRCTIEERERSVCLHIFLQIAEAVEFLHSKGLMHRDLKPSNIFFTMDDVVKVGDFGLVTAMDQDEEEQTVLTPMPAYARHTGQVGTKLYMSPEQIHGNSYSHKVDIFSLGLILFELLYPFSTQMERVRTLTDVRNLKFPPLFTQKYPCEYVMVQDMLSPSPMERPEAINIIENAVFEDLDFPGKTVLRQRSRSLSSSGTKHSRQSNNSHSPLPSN
PABP FP inh = blocks human PABP binding to poly(A) RNA. P11940. fluorescence polarization. inhibition, % at 35 µM. actives 1% (n = 290,000). AID 2014;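 note: calls also rest on retests at 20 µM and on dose response follow-up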
PfM18AAP inh-1 = PfM18AAP enzyme inhibition; recombinant PfM18AAP, H-Glu-NHMec fluorogenic cleavage; inhibition, % at 7.35 µM; actives 1.2% (n = 290,000);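 active = inhibition above the campaign mean inhibition over all tested compounds plus 3 SD, cut at about 28% in these data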;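 note: 0% = plate median of test compound wells and 100% = 2 mM ZnCl2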
eIF4E 4G PPI = inhibitors of eIF4E and eIF4G interaction in translation initiation; actives 0.37% (n = 220,000); AID 782; TR-FRET eIF4E-eIF4GI(517-606) binding, 2 h; inhibition, % at 21.7 µM;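 active = inhibition above about 30%, limit read from the data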;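 note: 0% = full FRET control wells and 100% = background wells lacking eIF4GI fragment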
PABP1 MLLE inh = blocks PAM2 peptide binding to the PABP1 MLLE domain | P11940 | actives 0.36% (n = 360,000) | GST-MLLE / FITC-PAM2 fluorescence polarization | inhibition, % at 20 µM; in the data active = inhibition above about 35%, passing the limit was not always enough;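 note: plate controls were DMSO wells with GST-MLLE for no effect and wells lacking GST-MLLE protein for full effect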
eIF4H inh = inhibitors of RNA binding by human eIF4H. actives 0.94% (n = 290,000). Q15056. eIF4H fluorescence polarization binding assay. inhibition, % at 35 µM;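 note: calls also rest on retests at 20 µM and on dose response follow-up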
PfM18AAP inh-2 = PfM18AAP inhibition, confirmation; shares compounds with PfM18AAP inh-1; recombinant PfM18AAP, H-Glu-NHMec fluorogenic cleavage; actives 28% (n = 2,400); inhibition, % at 7.35 µM;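 active = mean inhibition over replicate wells above the hit cutoff set for the earlier primary screen, cut at about 29% in these data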;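 note: 0% = median of test compound wells and 100% = 2 mM ZnCl2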
CTSL1 confirm = counter-screen for PFM18AAP inhibitors: confirmation of human cathepsin L inhibitors | inhibition, % at 5.96 µM | purified cathepsin L1, Z-Leu-Arg-MCA fluorescence | shares compounds with PfM18AAP inh-1 | 2,400 tested, under 10 active | AID 2178;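 active = average inhibition across replicates above the hit cutoff set in the earlier primary screen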;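 note: 0% = median of test compound wells and 100% = Z-Phe-Ala-diazomethylketone 1 µM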
The depositor's hits bear a star; ? = inconclusive; . = no result given. Unless noted, the rule behind the calls is not given here.

SMILES	PERK inhibitor	PABP FP inh	PfM18AAP inh-1	eIF4E 4G PPI	PABP1 MLLE inh	eIF4H inh	PfM18AAP inh-2	CTSL1 confirm
COc1ccc(-n2c(Cc3cccn3C)nnc2SCC(=O)Nc2ccccc2)cc1	0	-18	2	3	-26	0	.	.
COc1cc(C2C(C#N)=C(N)OC3=C2C(=O)CCC3)cc2c1OCO2 (centres undefined)	.	2	34*	.	-5	2	-42	-4
O=C(N/N=C/c1ccc(OC(=O)c2ccco2)cc1)c1ccncc1	.	16	7	.	-17	8	.	.
Cc1cc(C)nc(NC(=O)C2c3ccccc3Oc3ccccc32)n1	0	0	-2	-6	10	1	.	.
COC(=O)C1C(O)=C(C=NCC(C)N=CC2=C(O)C(C(=O)OC)C(C)(C)CC2=O)C(=O)CC1(C)C (centres undefined)	1	2	47*	6	10	0	21	-1
CCN(CC)S(=O)(=O)c1ccc(C(=O)NCC2(N3CCOCC3)CCCCC2)cc1	.	.	.	.	0	.	.	.
CC(C)(C)Cc1nnc(NC(=O)CSc2ccccc2)s1	.	4	40*	.	26	-10	20	2
Cc1ccc2[nH]c3c(c2c1)CCc1cn[nH]c1-3	-1	7	33*	1	-4	-2	-21	5
O=C(O)Cn1cnc2c(=S)nc[nH]c21	3.7*	6	57*	3	27	2	-4	3
CCN1C(=O)N2C[C@H]3CON(C)[C@H]3C[C@H]2c2ccccc21	.	.	.	.	-9	.	.	.
O=S(=O)(NNc1nccc(C(F)(F)F)n1)c1cccc(Cl)c1Cl	0	1	56*	5	29	7	14	6
CCn1c(SCC(=O)c2ccc(O)c(O)c2)nnc1-c1ccccc1	1	14	41*	1	7	41	27	-5
O=C(NNc1nc2ccccc2nc1C(F)(F)F)c1ccccc1	-2	-1	34*	-6	-41	-2	-3	1
Cc1cc(C)c(C#N)c(SCC(=O)c2ccccc2)n1	0	1	0	6	1	-10	.	.
Cc1ccc2c(Cl)cc(Cl)c(OCC(=O)NC(=O)NCc3ccco3)c2n1	-1	9	2	-9	-12	8	.	.
Cc1n[nH]c(=O)nc1NCc1ccc(Cl)cc1	0	5	-12	-2	-1	-2	.	.
COc1ccc(C2CC(c3ccc(Br)cc3)=NN2C(=S)Nc2ccccc2)cc1 (centres undefined)	-1	-1	42*	-2	19	-2	-20	9
O=C(CC1Sc2ccccc2NC1=O)Nc1cccc(C(=O)O)c1 (centres undefined)	1	2	41*	-3	-1	92	25	-4
C=C(C)C(=O)Nc1cccc(C2=NOC3(C2)C[C@@H](C(N)=O)N(C(=O)c2cc([N+](=O)[O-])cc([N+](=O)[O-])c2)C3)c1 (some centres undefined)	.	43	.	-3	-4	89	.	.
Cc1ccc(S(=O)(=O)N(Cc2ccccc2)Cc2ccco2)cc1	0	-9	-6	5	0	-10	.	.
Oc1ccc(-c2csc(-c3ccccc3)n2)cc1O	0	3	55*	6	-3	4	60*	7
CCCc1nc2ccc(C)cn2c1Cc1cccc(Cl)c1	.	.	.	.	-11	.	.	.
CC1CCCN(C(=O)C(=O)c2cn(CC(=O)N3CCCCCC3)c3ccccc23)C1 (centres undefined)	.	-1	5	.	8	15	.	.
Cc1ccc(C(=O)Nn2c(O)c(C=C3N=c4ccccc4=N3)sc2=S)cc1	0	?	55*	-3	-26	?	-31	1
O=C(Nc1ccc([N+](=O)[O-])cn1)c1ccc(Br)o1	0	-11	3	-1	-8	-6	.	.
SMILES	PERK inhibitor	PABP FP inh	PfM18AAP inh-1	eIF4E 4G PPI	PABP1 MLLE inh	eIF4H inh	PfM18AAP inh-2	CTSL1 confirm
Cc1cccc(C)c1OCC(=O)N/N=C/C=C/c1ccco1	1	6	8	0	10	88	.	.
COc1c(F)c(F)c(C(=O)Nc2ccc(-c3nc4ccccc4[nH]3)cc2)c(F)c1F	1	20	1	-4	8	-2	.	.
CSc1ncccc1C(=O)NNc1cc(Cl)ccc1Cl	.	-1	33*	.	-75	-4	-1	0
C/C(=N\Nc1ccc2nncn2n1)c1ccccn1	1	10	40*	-3	7	13	-20	0
O=C(NNc1nc2cc3c(cc2s1)OCO3)c1ccccc1	0	-1	48*	6	-127	1	24	-5
CCCS(=O)(=O)N1CCC(C(=O)NCCCN(CC)c2cccc(C)c2)CC1	0	-5	40*	1	5	-4	-15	0
O=C(Nc1nc(=O)c2ccccc2s1)c1ccccc1	-1	0	43*	0	29	-12	-56	-8
Cc1cc2cc(CNC(=O)c3ccc(S(=O)(=O)N4CCCC4)cc3)ccc2n1C	0	-6	-9	-6	29	27	.	.
Cc1nc2ccccn2c1-c1csc(Nc2cccc(O)c2)n1	0	1	38*	2	-14	2	23	5
c1ccc(CCn2c(C3CC3)nc3ccccc32)cc1	-2	-1	2	-3	11	-9	.	.
Cc1cc(NS(C)(=O)=O)c(=O)n(Cc2cccc(C(F)(F)F)c2)c1	.	.	.	.	1	.	.	.
Cn1cnnc1SCC(=O)NCCc1ccc(Cl)cc1Cl	1	-12	-8	2	-6	0	.	.
CC(C)C(=O)N(c1ccc2oc(=O)sc2c1)S(=O)(=O)c1cccs1	1	6	37*	-1	44*	-1	-10	2
CCc1nnc(NC(=O)CSc2nnc(CSc3nc(C)cc(C)n3)o2)s1	1	-13	36*	.	-23	-3	-28	1
O=C(/C=C/c1ccccc1)n1cnnc1SC/C=C/c1ccccc1	0	-5	41*	-3	18	-9	27	-5
COc1ccc(/C=C2\SC(=O)N(CC(=O)NN3CCN(C)CC3)C2=O)cc1OC	1	-13	37*	-16	21	0	-53	4
Cc1nc(=S)n(-c2ccccc2)[nH]1	1	2	3	-3	11	-2	.	.
COc1cc(/C=N/Nc2cc(C)nc(NS(=O)(=O)c3ccccc3)n2)ccc1O	1	3	32*	-2	-3	-8	-23	-6
CC(=O)NC1(C(F)(F)F)N=C2SCCN2C1=O (centres undefined)	2	-10	-5	0	28	1	.	.
N#Cc1c(-c2ccc(F)cc2)cc(-c2ccccc2)nc1SCC(=O)NCC(=O)O	1	22	51*	4	29	0	6	6
NCC(O)c1ccc(O)c(O)c1 (centres undefined)	.	.	.	.	-4	.	.	.
Cc1ccc(NC(=O)CCSc2nnc(-c3ccco3)o2)cc1	0	12	2	-1	8	2	.	.
CC(C)c1ncc(S(=O)(=O)c2ccc(C(F)(F)F)cn2)c(N)n1	1	-6	2	-1	-12	-2	.	.
CCOC(=O)c1c(C)n(C)c2ccc(OC(=O)c3ccc(N4C(=O)CCC4=O)cc3)cc12	-1	2	57*	1	12	-2	-58	2

Bioassay records as filed in PubChem.
